Assay results from PubChem BioAssay AID1159580 (chemical genetic matrix, 2015).
About 2,000 (36%) of roughly 5,500 compounds were called active. Inconclusive results (about 18%) are left out. Cut-off read from the data, not from the text of the source: active = normalized growth mostly below about 0.91 (no sharp cut-off); inconclusive = no clear call, values can overlap the other calls; inactive = mostly above about 0.92. This is one part of the list.

Test: chemical genetic growth profiling, strain panel (AID 1159580);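 note: tested at 20 µM; growth read once vehicle control cultures reached saturation at 30 °C; 1 = growth at the plate median or of vehicle wells; lower values mean less growth of the strain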
Settings: growth OD

Measured: normalized growth

CC(=O)O[C@H]1C[C@H](O[C@H]2[C@@H](O)C[C@H](O[C@H]3[C@@H](O)C[C@H](O[C@H]4CC[C@@]5(C)C(CCC6C5C[C@@H](O)[C@]5(C)[C@@H](C7=CC(=O)OC7)CC[C@]65O)C4)O[C@@H]3C)O[C@@H]2C)O[C@H](C)[C@H]1O[C@@H]1O[C@H](CO)[C@@H](O)[C@H](O)[C@H]1O (stereo not given in full)
inactive: S. cerevisiae deletion strains, locus YJR075W, strain HOC1, hits give low values 1.02 | S. cerevisiae deletion strains, locus YKL009W, strain mrt4, hits give low values 1 | S. cerevisiae deletion strains, locus YKL068W, hits give low values 1 | S. cerevisiae deletion strains, locus YKL085W, strain MDH1 (second series), hits give low values 1 | S. cerevisiae deletion strains, locus YKL085W, strain MDH1, hits give low values 1 | S. cerevisiae deletion strains, locus YKL160W, strain elf1, hits give low values 1.01 | S. cerevisiae deletion strains, locus YKL190W, strain CNB1, hits give low values 1.01 | S. cerevisiae deletion strains, locus YKR001C, strain vps1, hits give low values 1.01 | S. cerevisiae deletion strains, locus YKR026C, strain gcn3, hits give low values 0.982 | S. cerevisiae deletion strains, locus YKR091W, strain srl3, hits give low values 1 | S. cerevisiae deletion strains, locus YLL001W, strain dnm1, hits give low values 1 | S. cerevisiae deletion strains, locus YLL026W, hits give low values 0.999 | S. cerevisiae deletion strains, locus YLL041C, strain sdh2, hits give low values 1 | S. cerevisiae deletion strains, locus YLR027C, strain aat2, hits give low values 1 | S. cerevisiae deletion strains, locus YLR039C, strain RIC1, hits give low values 1.05 | S. cerevisiae deletion strains, locus YLR058C, strain SHM2, hits give low values 1.02 | S. cerevisiae deletion strains, locus YLR102C, strain apc9, hits give low values 0.978 | S. cerevisiae deletion strains, locus YLR113W, strain HOG1, hits give low values 0.977 | S. cerevisiae deletion strains, locus YLR221C, strain rsa3, hits give low values 1 | S. cerevisiae deletion strains, locus YLR258W, strain gsy2, hits give low values 0.994 | S. cerevisiae deletion strains, locus YLR262C, strain YPT6 (second series), hits give low values 0.999 | S. cerevisiae deletion strains, locus YLR262C, strain YPT6, hits give low values 1.04 | S. cerevisiae deletion strains, locus YLR268W, strain sec22, hits give low values 1 | S. cerevisiae deletion strains, locus YLR320W, strain mms22, hits give low values 0.999 | S. cerevisiae deletion strains, locus YLR330W, strain CHS5, hits give low values 1.01 | S. cerevisiae deletion strains, locus YLR342W, strain FKS1 (second series), hits give low values 1.02 | S. cerevisiae deletion strains, locus YLR342W, strain FKS1, hits give low values 1 | S. cerevisiae deletion strains, locus YLR357W, strain rsc2, hits give low values 0.993 | S. cerevisiae deletion strains, locus YLR370C, strain arc18, hits give low values 0.994 | S. cerevisiae deletion strains, locus YLR371W, strain rom2, hits give low values 0.975 | S. cerevisiae deletion strains, locus YLR384C, strain iki3, hits give low values 0.988 | S. cerevisiae deletion strains, locus YLR418C, strain cdc73, hits give low values 1.05 | S. cerevisiae deletion strains, locus YML016C, strain PPZ1, hits give low values 1.01 | S. cerevisiae deletion strains, locus YML032C, strain rad52, hits give low values 0.991 | S. cerevisiae deletion strains, locus YML120C, strain ndi1, hits give low values 0.992 | S. cerevisiae deletion strains, locus YML124C, strain tub3, hits give low values 0.992 | S. cerevisiae deletion strains, locus YMR058W, strain fet3, hits give low values 1 | S. cerevisiae deletion strains, locus YMR078C, strain ctf18, hits give low values 0.984 | S. cerevisiae deletion strains, locus YMR125W, strain sto1, hits give low values 0.979 | S. cerevisiae deletion strains, locus YMR129W, hits give low values 0.991 | S. cerevisiae deletion strains, locus YMR205C, strain PFK2, hits give low values 0.974 | S. cerevisiae deletion strains, locus YMR223W, strain ubp8, hits give low values 0.997 | S. cerevisiae deletion strains, locus YMR231W, strain pep5, hits give low values 0.989 | S. cerevisiae deletion strains, locus YMR263W, strain SAP30, hits give low values 1.01 | S. cerevisiae deletion strains, locus YMR307W, strain GAS1, hits give low values 1.07 | S. cerevisiae deletion strains, locus YNL067W, strain RPL9B, hits give low values 1 | S. cerevisiae deletion strains, locus YNL071W, strain lat1, hits give low values 0.999 | S. cerevisiae deletion strains, locus YNL183C, strain NPR1, hits give low values 0.922 | S. cerevisiae deletion strains, locus YNL209W, strain ssb2, hits give low values 0.999 | S. cerevisiae deletion strains, locus YNL233W, strain BNI4, hits give low values 1.01 | S. cerevisiae deletion strains, locus YNL248C, strain rpa49, hits give low values 0.998 | S. cerevisiae deletion strains, locus YNL250W, strain rad50, hits give low values 1.01 | S. cerevisiae deletion strains, locus YNL271C, strain bni1, hits give low values 1.01 | S. cerevisiae deletion strains, locus YNL298W, strain CLA4, hits give low values 1 | S. cerevisiae deletion strains, locus YNL307C, strain MCK1, hits give low values 0.991 | S. cerevisiae deletion strains, locus YNL322C, strain KRE1 (second series), hits give low values 0.993 | S. cerevisiae deletion strains, locus YNL322C, strain KRE1, hits give low values 1.01 | S. cerevisiae deletion strains, locus YNR049C, strain mso1, hits give low values 0.992 | S. cerevisiae deletion strains, locus YNR052C, strain pop2, hits give low values 0.994 | S. cerevisiae deletion strains, locus YOL006C, strain TOP1, hits give low values 1.03 | S. cerevisiae deletion strains, locus YOL012C, strain htz1 0.846 | S. cerevisiae deletion strains, locus YOL147C, strain pex11, hits give low values 0.988 | S. cerevisiae deletion strains, locus YOR001W, strain rrp6, hits give low values 1.01 | S. cerevisiae deletion strains, locus YOR061W, strain CKA2, hits give low values 1.01 | S. cerevisiae deletion strains, locus YOR069W, strain VPS5, hits give low values 1.01 | S. cerevisiae deletion strains, locus YOR070C, strain gyp1, hits give low values 0.999 | S. cerevisiae deletion strains, locus YOR080W, strain dia2, hits give low values 0.999 | S. cerevisiae deletion strains, locus YOR083W, strain WHI5, hits give low values 1 | S. cerevisiae deletion strains, locus YOR106W, strain vam3, hits give low values 1.01 | S. cerevisiae deletion strains, locus YOR136W, strain idh2, hits give low values 1 | S. cerevisiae deletion strains, locus YOR144C, strain elg1, hits give low values 1 | S. cerevisiae deletion strains, locus YOR184W, strain ser1, hits give low values 1.02 | S. cerevisiae deletion strains, locus YOR231W, strain MKK1, hits give low values 0.983 | S. cerevisiae deletion strains, locus YOR265W, strain rbl2, hits give low values 1 | S. cerevisiae deletion strains, locus YOR270C, strain vph1, hits give low values 0.946 | S. cerevisiae deletion strains, locus YOR290C, strain snf2, hits give low values 1.02 | S. cerevisiae deletion strains, locus YOR316C, strain cot1, hits give low values 0.982 | S. cerevisiae deletion strains, locus YPL051W, strain arl3, hits give low values 1 | S. cerevisiae deletion strains, locus YPL055C, strain LGE1, hits give low values 0.997 | S. cerevisiae deletion strains, locus YPL078C, strain atp4, hits give low values 1.02 | S. cerevisiae deletion strains, locus YPL106C, strain sse1, hits give low values 1 | S. cerevisiae deletion strains, locus YPL240C, strain hsp82, hits give low values 0.999 | S. cerevisiae deletion strains, locus YPL241C, strain CIN2, hits give low values 1.01 | S. cerevisiae deletion strains, locus YPL256C, strain CLN2, hits give low values 0.994 | S. cerevisiae deletion strains, locus YPR119W, strain clb2, hits give low values 0.981 | S. cerevisiae deletion strains, locus YPR141C, strain kar3, hits give low values 1.01 | S. cerevisiae deletion strains, locus YPR163C, strain tif3, hits give low values 0.99 | S. cerevisiae deletion strains, locus YPR167C, strain met16, hits give low values 1.01 | S. cerevisiae deletion strains, strain wtn01, hits give low values 1.01 | S. cerevisiae strains, strain wild type, hits give low values 1.01
